In PubChem BioAssay (NCATS):
Inconclusive results are not listed. Calls of active or inactive are those of the source. The call rests on the fitted dose curve; in most records, active means well fitted curve in the direction sought with a large enough effect; inconclusive means small, poorly fitted or top-dose-only effect, or another doubt; inactive means no such curve, though single readings can be large; an effect the other way counts as inactive or inconclusive.

Legend:
[1] = MultiTox-Fluor Cytotoxicity Assay - LYMP1-001 - Dead Cells (AID 946); details: LYMP1-001 lymphoblastoid cells, dead-cell protease fluorescence; series mostly up to 92.2 µM
Procedure, shortened: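 AC50 from Hill fit of concentration-response; data normalized to DMSO (basal) and 15 uM tetraoctylammonium bromide (100%). LYMP1-001 lymphoblastoid cells, 2500/well, 16 hr compound at 37 C; dead-cell protease fluorescence, Ex/Em 485/520.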

[2] = MultiTox-Fluor Cytotoxicity Assay - LYMP1-001 - Live Cells (AID 947); details: LYMP1-001 lymphoblastoid cells, live-cell protease fluorescence viability; series mostly up to 92.2 µM
[3] = Cell Viability - LYMP1-002 - Assay at 16 hr (AID 948); details: LYMP1-002 lymphoblastoid cell viability; series mostly up to 92.2 µM
Procedure, shortened: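 ATP luminescence (CellTiter-Glo) was measured after 16 hr compound exposure at 37 C of 2500 lymphoblastoid LYMP1-002 cells per well. Concentration-response curves were fitted with the Hill equation to give AC50.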

[4] = MultiTox-Fluor Cytotoxicity Assay - LYMP1-002 - Live Cells (AID 955); details: LYMP1-002 lymphoblastoid live-cell protease fluorescence viability; series mostly up to 46.1 µM
Procedure, shortened: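 Human lymphoblastoid LYMP1-002 cells, 2500/well in complete medium, rested 5 hr at 37 C, then exposed to compounds for 16 hr at 37 C. Live-cell protease cleavage of GF-AFC read by fluorescence (Ex/Em 405/510) after 60 min at room temperature; AC50 from Hill fits.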

[5] = MultiTox-Fluor Cytotoxicity Assay - LYMP1-002 - Dead Cells (AID 960); details: LYMP1-002 lymphoblastoid cells, dead-cell protease fluorescence; series mostly up to 46.1 µM; further: nearly all actives have a fitted effect of over 60% in size
Procedure, shortened: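 Human lymphoblastoid cells (LYMP1-002), 2500/well in complete medium, were exposed to compounds for 16 hr at 37 C. Dead-cell protease activity was read as bis-AAF-R110 fluorescence (Ex/Em 485/520), normalized to DMSO and 15 uM tetraoctylammonium bromide; AC50 from Hill fits.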

[6] = MultiTox-Fluor Cytotoxicity Assay - LYMP1-003 - Dead Cells (AID 961); details: LYMP1-003 lymphoblastoid cells, dead-cell protease fluorescence; series mostly up to 92.2 µM; further: nearly all actives have a fitted effect of over 70% in size
Procedure, shortened: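 Human lymphoblastoid LYMP1-003 cells (2500/well) were treated with compounds for 16 hr at 37 C in complete medium. Dead-cell protease release was read by bis-AAF-R110 fluorescence (Ex/Em 485/520). AC50 came from Hill fits, normalized to DMSO and 15 uM tetraoctylammonium bromide.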

[7] = MultiTox-Fluor Cytotoxicity Assay - LYMP1-003 - Live Cells (AID 962); details: LYMP1-003 lymphoblastoid cells, MultiTox-Fluor live-cell protease fluorescence; series mostly up to 92.2 µM;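 further: cytotoxic hits lower the live-cell protease signal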
Procedure, shortened: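 LYMP1-003 human lymphoblastoid cells (2500/well) in complete medium were preincubated 5 hr at 37 C, then exposed to compounds for 16 hr at 37 C. Live-cell protease cleavage of GF-AFC read by fluorescence (Ex/Em 405/510); AC50 from Hill fits.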

[8] = Cell Viability - LYMP1-003 - Assay at 24 hr (AID 963); details: LYMP1-003 lymphoblastoid cell viability; series mostly up to 92.2 µM
Procedure, shortened: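 Human lymphoblastoid LYMP1-003 cells (2500/well) were rested 5 hr at 37 C, then exposed to compounds in complete medium for 24 hr at 37 C. Cellular ATP was quantified by CellTiter-Glo luminescence, and AC50 values came from Hill fits of concentration-response data.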

[9] = Cell Viability - LYMP1-003 - Assay at 40 hr (AID 964); details: LYMP1-003 lymphoblastoid viability; series mostly up to 92.2 µM; further: nearly all actives have a fitted effect of over 60% in size
Procedure, shortened: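 Human lymphoblastoid LYMP1-003 cells, 2500/well in complete medium, rested 5 hr at 37 C, then exposed to compounds for 40 hr at 37 C. Viability read as intracellular ATP by CellTiter-Glo luminescence; AC50 from Hill fits of concentration-response data.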

[10] = Cell Viability - LYMP2-003 (AID 965); details: LYMP2-003 lymphoblastoid cell viability; series mostly up to 92.2 µM;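 further: cells exposed to compounds for 24 h before reading; nearly all actives have a fitted effect of over 50% in size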
Procedure, shortened: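 CellTiter-Glo luminescence quantified ATP loss after 24 h compound treatment of LYMP2-003 lymphoblastoid cells at 37 C. Titration series were fitted with the standard Hill equation to give AC50.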

Measured: Potency

Cc1ccc2cccnc2c1
inactive: all assays above

CN(C)CCCNCCCN
inactive: all assays above

CCCC=O
inactive: all assays above

CCOCC(=O)O
inactive: all assays above

CCCCC(C=O)CC (stereo not given)
inactive: all assays above

CC(=O)C1(C)CC2=C(CCCC2(C)C)CC1C (stereo not given)
inactive: all assays above

N#CC1(O)CCCCC1
inactive: all assays above

CC(=O)c1cc(C)oc1C
inactive: all assays above

CCOc1ccc(NC(C)=O)cc1N
inactive: all assays above

Cc1cccc([N+](=O)[O-])c1C(=O)O
inactive: all assays above

CC(=O)OCCC(C)C
inactive: all assays above

Cc1cccc(C)c1[N+](=O)[O-]
inactive: all assays above

COc1ccc(N)c(C)c1
inactive: all assays above

C=C(C)OC(C)=O
inactive: all assays above

Cc1ccc([N+](=O)[O-])c(N)c1
inactive: all assays above

CC1(N)CCC(C(C)(C)N)CC1 (stereo not given)
inactive: all assays above

CCCCN(CCO)CCCC
inactive: all assays above

CNc1ccccc1
inactive: all assays above

CC(=O)Nc1ccc(C)cc1
inactive: all assays above

CCNS(=O)(=O)c1ccc(C)cc1
inactive: all assays above

Cc1ccc(C)o1
inactive: all assays above

CC(=O)Nc1ccc(N)cc1
inactive: all assays above

Cc1cccc2ccccc12
inactive: all assays above

CC(=O)c1ccccc1[N+](=O)[O-]
inactive: all assays above

C/C(C=O)=C/c1ccccc1
inactive: all assays above

Nc1cc([N+](=O)[O-])ccc1C(=O)O
inactive: all assays above

CC(O)COC(C)(C)C (stereo not given)
inactive: all assays above

CCNc1cc(O)ccc1C
inactive: all assays above

CC(C)=C1CCC(C)CC1=O (stereo not given)
inactive: all assays above

CC(C)CO
inactive: all assays above

CCC(C)(C)C
inactive: all assays above

O=[N+]([O-])c1cccc(C(F)(F)F)c1
inactive: all assays above

Cc1ccccc1C#N
inactive: all assays above

c1ccc(Nc2ccccc2)cc1
inactive: all assays above

CCCCC(CC)C(=O)O (stereo not given)
inactive: all assays above

O=Cc1ccc(Cl)cc1
inactive: all assays above

C=C(C)C(=O)OCC(C)O (stereo not given)
inactive: all assays above

Cc1cccc2cccnc12
inactive: all assays above

BrC/C=C/CBr
inactive: all assays above

C[C@@H]1CC2(OC[C@]3(C)O[C@H]23)O[C@H]2C[C@@]3(C)[C@@H]4CC[C@H]5C(C)(C)C(O[C@@H]6OC[C@@H](O)[C@H](O)[C@H]6O)CC[C@@]56C[C@@]46CC[C@]3(C)[C@@H]12 (stereo not given in full)
inactive: all assays above

CC(C)C(C)C
inactive: all assays above

CC(=O)OC(C)C
inactive: all assays above

CNC(=O)c1ccccc1
inactive: all assays above

Cc1c(C(=O)O)cccc1[N+](=O)[O-]
inactive: all assays above

Cc1ccc(C#N)cc1
inactive: all assays above

Cc1ccc(Cl)cc1N
inactive: all assays above

C/C=C1\CC2C=CC1C2 (stereo not given)
inactive: all assays above

O=Cc1ccc(CO)o1
inactive: all assays above

CC(C)(O)CCC(C)(C)O
inactive: all assays above

O=C(O)c1ccccc1C(=O)O
inactive: all assays above

CC(C=O)Cc1ccc(C(C)(C)C)cc1 (stereo not given)
inactive: all assays above

Cc1c(N)cccc1N
inactive: all assays above

CC(=O)Nc1cccc(N)c1
inactive: all assays above

ON=C1CCCCC1
inactive: all assays above

Cc1nc2ccc(Cl)cc2[nH]1
inactive: all assays above

O=C(O)c1c(Cl)cccc1Cl
inactive: all assays above
